Reference: PubChem BioAssay AID1159580 (chemical genetic matrix, 2015)
The campaign covered roughly 5,500 compounds. About 2,000 (36%) were called active. About 18% were inconclusive and are not listed. Rule as the data show it: active = normalized growth mostly below about 0.91 (no sharp cut-off); inconclusive = no clear call, values can overlap the other calls; inactive = mostly above about 0.92. Some of the results follow.

Assay: chemical genetic growth profiling, strain panel (AID 1159580);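 also: tested at 20 µM; growth read once vehicle control cultures reached saturation at 30 °C; 1 = growth at the plate median or of vehicle wells; lower values mean less growth of the strain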
Settings: S. cerevisiae deletion strains, growth OD

Measured: normalized growth

CNC(=O)O/N=C\C(C)(C)SC
inactive: locus YAL013W, strain DEP1, active compounds read low 1.01 | locus YAL021C, strain ccr4, active compounds read low 0.997 | locus YAL026C, strain drs2, active compounds read low 1 | locus YAL030W, strain snc1, active compounds read low 1 | locus YBL061C, strain skt5, active compounds read low 1.01 | locus YBR009C, strain hhf1, active compounds read low 0.988 | locus YBR021W, strain FUR4, active compounds read low 1.03 | locus YBR023C, strain chs3, active compounds read low 1 | locus YBR171W, strain sec66, active compounds read low 1.01 | locus YBR229C, strain ROT2, active compounds read low 0.996 | locus YBR231C, strain swc5, active compounds read low 0.998 | locus YBR279W, strain paf1, active compounds read low 1.01 | locus YCL011C, strain gbp2, active compounds read low 1.01 | locus YCL016C, strain dcc1, active compounds read low 1.01 | locus YCL029C, strain bik1, active compounds read low 0.987 | locus YCL061C, strain MRC1, active compounds read low 1.01 | locus YCL069W, strain vba3, active compounds read low 1.01 | locus YCR088W, strain abp1, active compounds read low 1 | locus YDL005C, strain med2, active compounds read low 1 | locus YDL035C, strain GPR1, active compounds read low 1.02 | locus YDL040C, strain nat1, active compounds read low 0.99 | locus YDL074C, strain BRE1, active compounds read low 1.08 | locus YDL101C, strain DUN1, active compounds read low 1.01 | locus YDL134C, strain PPH21, active compounds read low 1.01 | locus YDL185W, strain tfp1, active compounds read low 0.99 | locus YDL192W, strain arf1, active compounds read low 0.994 | locus YDR001C, strain nth1, active compounds read low 1.01 | locus YDR069C, strain doa4, active compounds read low 0.999 | locus YDR101C, strain arx1, active compounds read low 0.986 | locus YDR137W, strain rgp1, active compounds read low 1.02 | locus YDR150W, strain NUM1, active compounds read low 1.01 | locus YDR159W, strain sac3, active compounds read low 0.965 | locus YDR162C, strain NBP2, active compounds read low 1.01 | locus YDR195W, strain ref2 0.964 | locus YDR297W, strain sur2, active compounds read low 0.999 | locus YDR318W, strain mcm21, active compounds read low 0.993 | locus YDR334W, strain swr1, active compounds read low 1.01 | locus YDR335W, strain msn5, active compounds read low 1.01 | locus YDR388W, active compounds read low 0.985 | locus YDR392W, strain spt3, active compounds read low 0.886 | locus YDR502C, strain sam2, active compounds read low 1 | locus YEL003W, strain gim4, active compounds read low 1.01 | locus YEL037C, strain rad23, active compounds read low 1.01 | locus YEL061C, strain CIN8 (second series), active compounds read low 1.01 | locus YEL061C, strain CIN8, active compounds read low 1 | locus YER015W, strain faa2, active compounds read low 1.02 | locus YER016W, strain bim1, active compounds read low 1.01 | locus YER110C, active compounds read low 0.983 | locus YER111C, strain swi4, active compounds read low 1.02 | locus YER155C, strain BEM2 (second series), active compounds read low 0.995 | locus YER155C, strain BEM2, active compounds read low 0.998 | locus YER167W, strain BCK2, active compounds read low 1.02 | locus YFR010W, strain ubp6, active compounds read low 0.998 | locus YGL078C, strain dbp3, active compounds read low 0.986 | locus YGL086W, strain mad1, active compounds read low 0.987 | locus YGL167C, strain pmr1, active compounds read low 0.995 | locus YGL173C, strain kem1, active compounds read low 0.997 | locus YGL227W, strain vid30, active compounds read low 1.01 | locus YGL240W, strain doc1, active compounds read low 0.972 | locus YGL248W, strain PDE1, active compounds read low 1.01 | locus YGL253W, strain hxk2, active compounds read low 0.997 | locus YGR078C, strain PAC10, active compounds read low 1.01 | locus YGR135W, strain pre9, active compounds read low 1 | locus YGR229C, strain SMI1, active compounds read low 1.03 | locus YGR252W, strain gcn5, active compounds read low 0.98 | locus YHR013C, strain ard1, active compounds read low 0.971 | locus YHR027C, strain rpn1, active compounds read low 1 | locus YHR030C, strain SLT2, active compounds read low 0.984 | locus YHR079C, strain IRE1 (second series), active compounds read low 0.988 | locus YHR094C, strain hxt1, active compounds read low 0.983 | locus YHR129C, strain ARP1, active compounds read low 1.02 | locus YHR142W, strain chs7, active compounds read low 1 | locus YHR200W, strain rpn10, active compounds read low 0.98 | locus YIL066C, strain RNR3, active compounds read low 1.03 | locus YIL073C, strain SPO22, active compounds read low 0.995 | locus YIL125W, strain kgd1, active compounds read low 0.997 | locus YIR030C, strain dcg1, active compounds read low 0.992 | locus YJL092W, strain hpr5, active compounds read low 1.01 | locus YJL095W, strain BCK1 (second series), active compounds read low 1 | locus YJL095W, strain BCK1, active compounds read low 1.03 | locus YJL115W, strain asf1, active compounds read low 1.02 | locus YJL129C, strain trk1, active compounds read low 1.01 | locus YJL134W, strain LCB3, active compounds read low 1 | locus YJL154C, strain vps35, active compounds read low 1.02 | locus YJL164C, strain tpk1, active compounds read low 1.01 | locus YJL166W, strain qcr8, active compounds read low 1 | locus YJL168C, strain set2, active compounds read low 0.98 | locus YJL187C, strain SWE1 (second series), active compounds read low 1.01 | locus YJL187C, strain SWE1, active compounds read low 0.998
